Source: article PMC5700166

target: T1, GST-Nv-NF-kB (Ser allele) (Nematostella vectensis, UniProt A7UNT2 2-411); assay: protein-binding microarray (PBM); PBM: ~300 nM protein, 6 mM HEPES pH 7.8, 80 mM KCl, 0.5 mM EDTA, 0.5 mM EGTA, 6% glycerol, 35 ng/ul poly-dIdC, 1% milk, 1 h, room temperature; Ap Aiptasia and Nv Nematostella (sea anemones) / Co Capsaspora / Aq Amphimedon (sponge) / Dm Drosophila / Hu human; RHD is the Rel homology domain; high values mean tight binding; conditions: dsDNA, one strand shown
T1 sequence: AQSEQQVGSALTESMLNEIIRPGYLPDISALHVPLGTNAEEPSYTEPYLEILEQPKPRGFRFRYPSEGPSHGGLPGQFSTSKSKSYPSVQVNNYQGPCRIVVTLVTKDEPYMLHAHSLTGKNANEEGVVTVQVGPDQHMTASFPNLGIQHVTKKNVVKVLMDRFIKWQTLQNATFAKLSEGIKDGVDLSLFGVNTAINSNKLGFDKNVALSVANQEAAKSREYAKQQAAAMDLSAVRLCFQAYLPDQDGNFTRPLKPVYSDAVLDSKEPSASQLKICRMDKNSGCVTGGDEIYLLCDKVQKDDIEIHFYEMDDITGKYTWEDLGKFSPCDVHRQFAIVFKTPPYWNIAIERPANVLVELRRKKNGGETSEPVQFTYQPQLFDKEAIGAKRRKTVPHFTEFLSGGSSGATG

| Sequence | binding signal [z-score] |
| --- | --- |
| CCGATTAACATCACGGGAATGCCTGATGTTAATCGGGTCTTGATTCGCTTGACGCTGCTG | 1.33 |
| CCGATTAACATCACTAAACCCCCTGATGTTAATCGGGTCTTGATTCGCTTGACGCTGCTG | 6.49 |
| CCGATTAACATCAGGGTAATTTATGATGTTAATCGGGTCTTGATTCGCTTGACGCTGCTG | 6 |
| CCGATTAACATCACAAATACCCCTGATGTTAATCGGGTCTTGATTCGCTTGACGCTGCTG | 4.74 |
| CCGATTAACATCAAGAAAATCCCTGATGTTAATCGGGTCTTGATTCGCTTGACGCTGCTG | 4.75 |
| CCGATTAACATCAGGGGGTTGCATGATGTTAATCGGGTCTTGATTCGCTTGACGCTGCTG | 4.66 |
| CCGATTAACATCATGCCCGGGAATGATGTTAATCGGGTCTTGATTCGCTTGACGCTGCTG | 1.07 |
| CCGATTAACATCAGAAATGCCCCTGATGTTAATCGGGTCTTGATTCGCTTGACGCTGCTG | 3.44 |
| CCGATTAACATCAGATAAACCCCTGATGTTAATCGGGTCTTGATTCGCTTGACGCTGCTG | 3.09 |
| CCGATTAACATCAACACTCCCCCTGATGTTAATCGGGTCTTGATTCGCTTGACGCTGCTG | 5.61 |
| CCGATTAACATCAGAAATTACCCTGATGTTAATCGGGTCTTGATTCGCTTGACGCTGCTG | 5.41 |
| CCGATTAACATCAAGGAATTCCCTGATGTTAATCGGGTCTTGATTCGCTTGACGCTGCTG | 6.37 |
| CCGATTAACATCAGATAACCCCCTGATGTTAATCGGGTCTTGATTCGCTTGACGCTGCTG | 5.95 |
| CCGATTAACATCATGGGAAGGTTTGATGTTAATCGGGTCTTGATTCGCTTGACGCTGCTG | 1.52 |
| CCGATTAACATCAAAAAACCCCGTGATGTTAATCGGGTCTTGATTCGCTTGACGCTGCTG | 6.46 |
| CCGATTAACATCAGATCCCCCCCTGATGTTAATCGGGTCTTGATTCGCTTGACGCTGCTG | 5.97 |
| CCGATTAACATCAGGGGGAACACTGATGTTAATCGGGTCTTGATTCGCTTGACGCTGCTG | 6.37 |
| CCGATTAACATCAAGGGGGGGGCTGATGTTAATCGGGTCTTGATTCGCTTGACGCTGCTG | 3.66 |
| CCGATTAACATCAGGGAGTTTACTGATGTTAATCGGGTCTTGATTCGCTTGACGCTGCTG | 3.63 |
| CCGATTAACATCAGGGGGGAGACTGATGTTAATCGGGTCTTGATTCGCTTGACGCTGCTG | 5.69 |

| Sequence | binding signal [z-score] |
| --- | --- |
| CCGATTAACATCAGGGAAAGGGATGATGTTAATCGGGTCTTGATTCGCTTGACGCTGCTG | 3.11 |
| CCGATTAACATCAAGGGGGGAGATGATGTTAATCGGGTCTTGATTCGCTTGACGCTGCTG | 4.86 |
| CCGATTAACATCAAGCTCTAAGGTGATGTTAATCGGGTCTTGATTCGCTTGACGCTGCTG | 1 |
| CCGATTAACATCAGGGGGTTATATGATGTTAATCGGGTCTTGATTCGCTTGACGCTGCTG | 6.26 |
| CCGATTAACATCAACAACCCCCCTGATGTTAATCGGGTCTTGATTCGCTTGACGCTGCTG | 5.06 |
| CCGATTAACATCATCTCCCCCCATGATGTTAATCGGGTCTTGATTCGCTTGACGCTGCTG | 3.69 |
| CCGATTAACATCAAACATCCCCCTGATGTTAATCGGGTCTTGATTCGCTTGACGCTGCTG | 6.41 |
| CCGATTAACATCAAAAAATCCCTTGATGTTAATCGGGTCTTGATTCGCTTGACGCTGCTG | 5.87 |
| CCGATTAACATCAAACCCCCCCATGATGTTAATCGGGTCTTGATTCGCTTGACGCTGCTG | 4.41 |
| CCGATTAACATCAAACGTTCCCCTGATGTTAATCGGGTCTTGATTCGCTTGACGCTGCTG | 6.33 |
| CCGATTAACATCAAAGAGCCCCCTGATGTTAATCGGGTCTTGATTCGCTTGACGCTGCTG | 3.77 |
| CCGATTAACATCACGCATCCCCCTGATGTTAATCGGGTCTTGATTCGCTTGACGCTGCTG | 6.09 |
| CCGATTAACATCAAACTCCCCCGTGATGTTAATCGGGTCTTGATTCGCTTGACGCTGCTG | 6.52 |
| CCGATTAACATCAGGCGTTCCCCTGATGTTAATCGGGTCTTGATTCGCTTGACGCTGCTG | 5.77 |
| CCGATTAACATCAGGACTGCCCCTGATGTTAATCGGGTCTTGATTCGCTTGACGCTGCTG | 1.72 |
| CCGATTAACATCAAAAATATTCCTGATGTTAATCGGGTCTTGATTCGCTTGACGCTGCTG | 1.03 |
| CCGATTAACATCAAAAAAACACCTGATGTTAATCGGGTCTTGATTCGCTTGACGCTGCTG | 5.3 |
| CCGATTAACATCAGAAAAATCCCTGATGTTAATCGGGTCTTGATTCGCTTGACGCTGCTG | 5.14 |
| CCGATTAACATCACTTTGGGAAATGATGTTAATCGGGTCTTGATTCGCTTGACGCTGCTG | 1.89 |
